Bioassay records: PubChem, National Center for Advancing Translational Sciences (NCATS)
Pol beta inh: blocks human DNA polymerase beta activity. Potency, µM (top dose mostly 114 µM), most hits filed as inhibitors. AID 485314. P06746. Pol beta primer extension/strand displacement, fluorescence kinetic. 340,000 compounds, 1.3% hits
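Pol beta (10 nM) and compounds were preincubated 15 min at room temperature, then 50 nM substrate (final) started primer extension/strand displacement. Reads were taken at 0 and 10 min; concentration-response data were fitted to a four-parameter Hill equation.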
Pol eta inh-1: blocks human DNA polymerase eta activity | Q9Y253 | recombinant Pol eta, fluorescent DNA replication assay | Potency, µM (doses to about 114 µM), usual class: inhibitors | 390,000 compounds, 1.2% hits | AID 588591
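Pol eta at 10 nM preincubated with compounds 15 min at room temperature; reaction started with fluorescent substrate (50 nM final) and read kinetically at 0 and 10 min.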
Pol kappa inh-1: inhibitors of human DNA polymerase kappa. Q9UBT6. purified Pol kappa, fluorescent DNA synthesis assay, 10 min. Potency, µM (doses to about 107 µM), hits mostly inhibitors. 400,000 compounds, 0.53% hits. AID 588579
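Kinetic fluorescence readout at 0 and 10 min followed reaction start with substrate at 50 nM final. Beforehand, enzyme (10 nM Pol kappa) stood 15 min with compound at room temperature; buffer-only wells were negative controls.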
L3MBTL1 block: blocks human L3MBTL1; AlphaScreen L3MBTL1–H3K9me1 peptide binding; Q9Y468; 230,000 compounds, 0.66% hits; Potency, µM (top dose mostly 57.1 µM), hits mostly inhibitors; AID 485360; further: nearly all actives have a fitted effect of over 60% in size
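L3MBTL1 (50 nM) pre-complexed 30 min with biotinylated H3(1-15)K9me1 peptide (75 nM), then compounds added for 30 min at room temperature; AlphaScreen streptavidin donor/nickel chelate acceptor beads (10 ug/mL final) read after 30 min dark incubation.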
APEX1 inh: blocks human APE1 abasic DNA cleavage. P27695. recombinant APE1, TAMRA/BHQ-2 abasic DNA cleavage fluorescence. Potency, µM (doses to about 65.8 µM), hits mostly inhibitors. 350,000 compounds, 0.35% hits. AID 2517; further: nearly all actives have a fitted effect of over 55% in size
Target sequence (P27695 whole entry, looked up): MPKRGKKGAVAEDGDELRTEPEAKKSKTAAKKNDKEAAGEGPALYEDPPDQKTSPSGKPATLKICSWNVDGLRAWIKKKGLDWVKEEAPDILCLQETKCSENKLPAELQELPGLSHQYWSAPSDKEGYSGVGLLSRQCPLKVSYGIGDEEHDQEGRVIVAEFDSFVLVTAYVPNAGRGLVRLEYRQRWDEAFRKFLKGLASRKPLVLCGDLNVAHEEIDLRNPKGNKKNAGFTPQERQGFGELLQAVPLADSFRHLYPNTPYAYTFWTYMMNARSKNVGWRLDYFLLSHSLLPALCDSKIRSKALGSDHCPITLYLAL
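Activity was derived from the fluorescence gain between first and third kinetic reads (60 s intervals, ex 525/em 598 nm) after 50 nM THF-abasic TAMRA/BHQ-2 duplex was added to 0.75 nM APE1 preincubated 15 min with compound.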
Pol iota inh: inhibitors of human DNA polymerase iota; Pol iota fluorescent replication assay, 10 min; 390,000 compounds, 1% hits; Potency, µM (series often up to 115 µM), actives largely listed as inhibitors; Q9UNA4
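Pol iota at 10 nM preincubated 15 min with compounds at room temperature; reaction started with fluorescent substrate, 50 nM final. Fluorescence read kinetically at 0 and 10 min; buffer-only wells as negative control.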
Pol kappa inh-2: Pol kappa (human) inhibition, cherry-pick confirmation | 920 compounds, 76% hits | Potency, µM, hits mostly inhibitors | shares compounds with Pol eta inh-1 | AID 720501 | purified Pol-kappa, fluorescent strand-displacement substrate
Pol eta inh-2: Pol eta (human) inhibition, cherry-pick confirmation | shares compounds with Pol eta inh-1 | Pol eta primer extension, TAMRA/BHQ fluorescence, 10 min | Potency, µM, hits mostly inhibitors | 2,600 compounds, 64% hits
Each line names hits and unclear results; the compound was inactive in the other large screens (follow-up assays come after a bar, where shown). Hits are enriched below; roughly 2.5% of the tested compounds scored in any of these assays. The call rests on the fitted dose curve; in most records, active means well fitted curve in the direction sought with a large enough effect; inconclusive means small, poorly fitted or top-dose-only effect, or another doubt; inactive means no such curve, though single readings can be large; an effect the other way counts as inactive or inconclusive.

O=C(O)COc1ccccc1C(Nc1ccccn1)c1cc(Cl)c2cccnc2c1O (stereo not drawn)	Pol eta inh-1 50µM | Pol eta inh-2 inconclusive
O=C(COC(=O)COc1ccccc1)Nc1ncc([N+](=O)[O-])s1	Pol eta inh-1 10µM, Pol kappa inh-1 inconclusive, Pol iota inh inconclusive (no result: Pol beta inh) | Pol kappa inh-2 12 | Pol eta inh-2 30
Cc1cccc(C(=O)OCC(=O)NC(=O)Cc2ccccc2)c1O	none (no result: L3MBTL1 block)
COc1ccc(N2C(=O)CCSC23C(=O)N(Cc2ccc(F)cc2)c2ccccc23)cc1Cl (stereo not drawn)	none (no result: L3MBTL1 block, APEX1 inh)
Cc1c(N/C(=N/S(=O)(=O)c2ccc(F)cc2)c2ccccc2)c(=O)n(-c2ccccc2)n1C	none
N#CN1CCC(NS(=O)(=O)c2ccc(C(F)(F)F)cc2)C1 (stereo not drawn)	none (no result: Pol beta inh)
COc1ccc(C#Cc2cnc(Cl)c3cncnc23)cc1OC	none (no result: Pol beta inh, Pol eta inh-1, L3MBTL1 block, APEX1 inh)
Cc1c(NC(=O)Nc2ccc3c(c2)OCO3)cccc1[N+](=O)[O-]	none (no result: L3MBTL1 block)
Oc1c(Br)cc(/C=N/Nc2ccc(Cl)nn2)cc1Br	Pol beta inh 50.1µM, Pol eta inh-1 22.4µM, Pol kappa inh-1 inconclusive, Pol iota inh inconclusive (no result: L3MBTL1 block) | Pol eta inh-2 84.9
COc1cc2ccccc2cc1C(=O)NC(=S)Nc1cccc(C(=O)O)c1	Pol beta inh 28µM, Pol eta inh-1 45µM, APEX1 inh inconclusive, Pol iota inh inconclusive | Pol eta inh-2 inconclusive
COP(=O)(OC)c1ccc(NCc2cc(O)ccc2O)cc1	Pol eta inh-1 10µM, Pol kappa inh-1 inconclusive, Pol iota inh 10µM (no result: Pol beta inh, L3MBTL1 block, APEX1 inh) | Pol eta inh-2 48
Cc1cccc(C)c1NC(=O)CN(C)C(=O)c1ccc2nc[nH]c2c1	Pol eta inh-1 inconclusive, Pol kappa inh-1 inconclusive, L3MBTL1 block inconclusive, Pol iota inh 22µM (no result: Pol beta inh) | Pol eta inh-2 67
COc1ccc(C(=O)C(C)Sc2nnc(C3CC3)n2C2CC2)cc1 (stereo not drawn)	none (no result: Pol beta inh)
CCOc1cc(/C=C2/SC(=S)N(CC(=O)O)C2=O)ccc1OC(=O)c1cccs1	Pol eta inh-1 inconclusive, Pol iota inh inconclusive
COC(=O)c1ccc(C(NC(=O)OCc2ccccc2)/C(C)=C/[C@@H](C)C(=O)NCCc2c[nH]c3ccc(OC)cc23)cc1 (stereo partly drawn)	none (no result: Pol beta inh, Pol eta inh-1, Pol kappa inh-1, L3MBTL1 block, Pol iota inh)
COc1ccc(CCNC(=O)c2ccc(CS(=O)(=O)Cc3ccc(C)cc3)o2)cc1OC	none (no result: Pol beta inh, Pol kappa inh-1, L3MBTL1 block, APEX1 inh, Pol iota inh)
O=C1NC(c2ccc(Br)cc2)=N/C1=C/c1ccco1	Pol beta inh inconclusive, APEX1 inh inconclusive
O=S(=O)(Nc1c(S(=O)(=O)c2ccccc2)c2nc3ccccc3nc2n1C1CCCCC1)c1ccccc1	Pol eta inh-1 22µM, L3MBTL1 block inconclusive, Pol iota inh 3.5µM | Pol kappa inh-2 30
COc1ccc(NC(=O)/C(C#N)=C\c2ccc(-c3cc(C(=O)O)ccc3C)o2)cc1	Pol beta inh 22µM, Pol eta inh-1 20µM, Pol kappa inh-1 inconclusive, L3MBTL1 block inconclusive, Pol iota inh inconclusive | Pol kappa inh-2 47 | Pol eta inh-2 43
O=C(OCC(=O)N1CCCC1=O)c1nc(Cl)c(Cl)c(Cl)c1Cl	Pol beta inh inconclusive, Pol eta inh-1 56µM, Pol kappa inh-1 inconclusive, APEX1 inh inconclusive, Pol iota inh inconclusive (no result: L3MBTL1 block) | Pol eta inh-2 inconclusive
CCSC1=N/C(=C\c2ccc(C(=O)O)cc2)C(=O)S1	none
C/C(=N\Nc1ccc(Cl)c(C(=O)O)c1)c1ccc(Br)s1	Pol beta inh 50µM, Pol eta inh-1 20µM, Pol kappa inh-1 inconclusive, Pol iota inh inconclusive (no result: L3MBTL1 block) | Pol eta inh-2 27
CC(C)OC(=O)c1ccc(NCc2cc(O)ccc2O)cc1	none (no result: Pol beta inh, L3MBTL1 block, APEX1 inh)
CCCCCCCCCCCCCCCC(=O)OCC(COP(=O)(O)OCC[N+](C)(C)C)OC(=O)CCCCCCCCCCCCCCC (stereo not drawn)	none (no result: Pol beta inh, Pol eta inh-1, L3MBTL1 block, APEX1 inh, Pol iota inh)
CCCOc1ccc(C2C(=O)N(C3CCC(C)CC3)CC(=O)N2CCc2ccccc2)cc1OC (stereo not drawn)	none (no result: L3MBTL1 block, APEX1 inh)
Cn1nc(N)c2ncc(-c3ccc(Cl)cc3)nc21	none (no result: Pol beta inh, Pol kappa inh-1, L3MBTL1 block, APEX1 inh, Pol iota inh)
Cc1cc(=O)oc2cc(OCC(=O)NC(Cc3c[nH]c4ccc(O)cc34)C(=O)O)c(Cl)cc12 (stereo not drawn)	Pol beta inh inconclusive, Pol eta inh-1 25µM, Pol kappa inh-1 inconclusive, Pol iota inh 71µM (no result: L3MBTL1 block) | Pol eta inh-2 inconclusive
O=Cc1cc2ccccc2cc1O	none (no result: Pol beta inh, Pol eta inh-1, L3MBTL1 block, APEX1 inh)
Cc1cccc2cc(/C=N/NC(=O)c3ccccc3O)c(Cl)nc12	Pol beta inh 28.2µM, Pol eta inh-1 inconclusive | Pol eta inh-2 inconclusive
O=C1OC(c2ccccc2)(N(Nc2ccccc2)c2ccccc2)c2ccccc21 (stereo not drawn)	none (no result: Pol beta inh, Pol kappa inh-1, L3MBTL1 block, APEX1 inh, Pol iota inh)
N#Cc1c(-c2ccccc2)no[n+]1[O-]	none (no result: L3MBTL1 block)
COc1ccc(NC(=O)c2c[nH]n3c(=O)cc(C4CCN(C(=O)OC(C)(C)C)CC4)nc23)cc1Cl	Pol eta inh-1 89µM, APEX1 inh inconclusive (no result: L3MBTL1 block) | Pol kappa inh-2 75 | Pol eta inh-2 85
COc1cc(O)c(C(CC(=O)N2CCCC(C)C2)c2ccc3c(c2)OCO3)c(OC)c1 (stereo not drawn)	none (no result: L3MBTL1 block)
COC(=O)CC1Oc2ccccc2-n2cc(-c3ccc(C)cc3)nc21 (stereo not drawn)	none (no result: L3MBTL1 block, APEX1 inh)
COc1ccc(C(C(=O)NC2CCCC2)N(C(=O)c2snc(C(N)=O)c2N)c2cccc(O)c2)cc1 (stereo not drawn)	Pol beta inh 40µM, Pol eta inh-1 22µM, Pol kappa inh-1 79µM, Pol iota inh inconclusive (no result: L3MBTL1 block) | Pol kappa inh-2 inconclusive | Pol eta inh-2 76
